High-throughput results: PubChem BioAssay, National Center for Advancing Translational Sciences (NCATS)
This excerpt belongs to a sample that is enriched for hits.
LmPK inh: inhibitors of Leishmania mexicana pyruvate kinase | purified LmPK, Kinase-Glo ATP luminescence, 1 h | Potency, µM (series often up to 57.5 µM), for inactives: top-dose activity change, negative = inhibition, hits mostly inhibitors | 290,000 tested, 0.37% active | AID 1721; further: potency means the concentration at half of the fitted maximal effect; on the % scale 0 is the no-effect control and ±100 the full control effect
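Pyruvate kinase activity monitored as ATP production (luciferase luminescence). Conditions: 0.1 nM enzyme, 0.5 mM PEP, 0.1 mM ADP, 1 h, RT; normalized against uninhibited and no-enzyme wells.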
Sm TGR block: S. mansoni TGR enzyme inhibition. Potency, µM (doses to about 114 µM), for inactives: top-dose activity change, negative = inhibition, usual class: inhibitors. purified TGR, DTNB reduction, TNB absorbance 405 nm. AID 485364. Q962Y6. 360,000 tested, 3% active; further: potency means the concentration at half of the fitted maximal effect; on the % scale 0 is the no-effect control and ±100 the full control effect; nearly all actives have a fitted effect of over 60% in size
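Kinetic colorimetric format: TGR-catalysed, NADPH-driven DTNB reduction monitored via TNB absorbance. Enzyme dispensed at 20 nM; compound exposure 15 min at room temperature before reaction start.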
Cycloheximide cs: counter-screen for Shiga toxin inhibitors: cycloheximide protein synthesis inhibition | cell reporter, cycloheximide protein synthesis inhibition counterscreen | 300,000 tested, 12% active | AID 2314 | max response, %; in the data active means max response mostly above about 13%, no sharp cut-off; inactive means mostly below about 14%; further: read at 38.3 µM for the half of the compounds with a filed dose; 0% is about no effect
Giardia FBPA inh: inhibitors of Giardia lamblia fructose-1,6-bisphosphate aldolase. A8B2U2. purified Giardia FBPA. Potency, µM (top dose mostly 59.6 µM), for inactives: at the top dose activity, negative = inhibition, most hits filed as inhibitors. 290,000 tested, 0.71% active. AID 2451; further: potency means the concentration at half of the fitted maximal effect; on the % scale 0 is the no-effect control and ±100 the full control effect; nearly all actives have a fitted effect of over 55% in size
Target sequence (A8B2U2 whole entry, looked up): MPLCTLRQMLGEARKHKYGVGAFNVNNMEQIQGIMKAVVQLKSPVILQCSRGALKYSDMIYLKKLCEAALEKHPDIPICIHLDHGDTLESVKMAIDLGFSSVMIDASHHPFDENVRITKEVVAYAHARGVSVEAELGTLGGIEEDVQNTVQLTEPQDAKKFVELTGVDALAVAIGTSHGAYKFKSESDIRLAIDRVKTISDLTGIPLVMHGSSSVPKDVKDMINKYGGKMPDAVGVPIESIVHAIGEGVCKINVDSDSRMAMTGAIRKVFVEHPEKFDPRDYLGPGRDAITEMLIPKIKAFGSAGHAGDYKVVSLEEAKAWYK
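Giardia FBPA (40 nM reagent) was preincubated 10 min at RT with compound (up to 57.5 uM final), then substrate plus GAPDH/TPI/NAD/arsenate coupling system with diaphorase/resazurin was added; resorufin fluorescence (525/598 nm) was read after 20 min.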
Shiga inhibitor: blocks Shiga toxin action in Vero cells | Vero cells, Shiga toxin protein synthesis inhibition reporter | inhibition, % at 38.7 µM | 290,000 tested, 9.2% active; in the data active means inhibition mostly above about 28%, no sharp cut-off; inactive means mostly below about 43%; further: 0% is about no effect
TbPYK inhibitor: inhibitors of Trypanosoma brucei pyruvate kinase; 410,000 tested, 0.12% active; Potency, µM (titrated, usually from 76.8 µM), inactives show at the highest dose activity, negative = inhibition, hits mostly inhibitors; AID 624173; Q57TT1; TbPYK enzyme, Kinase-Glo Plus ATP luminescence, 45 min; further: potency means the concentration at half of the fitted maximal effect; on the % scale 0 is the no-effect control and ±100 the full control effect; nearly all actives have a fitted effect of over 50% in size
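In this concentration-response screen, enzyme-free wells defined baseline while DMSO plates tracked drift. Each reaction combined TbPYK, substrate, compound and 130 uM ADP for 45 min at room temperature. Kinase-Glo Plus luminescence gave the signal.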
Numbers without * were called inactive; u = inconclusive; x = no result given; [ ] = another dose, or the depositor's remark. Unless noted, the call rests on the fitted dose curve; in most records, active means well fitted curve in the direction sought with a large enough effect; inconclusive means small, poorly fitted or top-dose-only effect, or another doubt; inactive means no such curve, though single readings can be large; an effect the other way counts as inactive or inconclusive.

SMILES	LmPK inh	Sm TGR block	Cycloheximide cs	Giardia FBPA inh	Shiga inhibitor	TbPYK inhibitor
Cc1c(C(=O)N/N=C/c2ccc(N(C)C)cc2)[nH]c2ccc(Cl)cc12	-2%	4%	1	7%	-1	3%
Cc1[nH]c2ccccc2c1C(=O)/C=C/c1ccccc1	-3%	0%	37*	-9%	56*	-19%
O=C(Nc1cccc(Cl)c1)c1cc(N=Nc2ccc([N+](=O)[O-])cc2Cl)ccc1O	14µM*	2%	9	-1%	5	u
O=C(CSc1ccccc1)Nc1ccc2c(c1)OCCO2	-9%	u	40*	x	75*	0%
CCCSc1nc(-c2ccc(OC)cc2)cc(-c2ccccc2OC)c1C#N	x	4%	x	x	x	-10%
Cc1ccc2nc(Cl)c(C3CC(c4ccco4)=NN3S(C)(=O)=O)cc2c1 (stereo not drawn)	3%	14µM*	-2	0%	9	-8%
CC(C)(CO)CNC(=O)CCc1nnc(-c2ccc(-c3ccccc3)cc2)o1	-5%	-10%	25*	4%	60*	-2%
Cc1cc[n+](C2=C([O-])c3ccccc3C(=O)/C2=N\S(=O)(=O)c2cccs2)cc1C	-4%	-29%	-5	u	10	-5%
O=C(O)c1ccccc1N/N=C\c1ccnc2ccccc12	-17%	0%	28*	-2%	43	-9%
Cc1cc(NC(=O)c2ccc(OCC3CCCO3)cc2)ccc1Br (stereo not drawn)	x	x	x	x	x	0%
Cc1cc(NC(=O)CCSc2ccc(Cl)cc2)no1	0%	x	7	7%	31	4%
CCC(C(=O)O/N=C(\N)c1cccc(C)c1)c1ccccc1 (stereo not drawn)	-8%	3%	24*	1%	115	-5%
Cc1ccc(-c2nc3cnccn3c2Nc2c(C)cccc2C)o1	2%	14µM*	4	-17%	-8	-9%
Cn1c(=O)c([N+](=O)[O-])c(-n2cnc3ccccc32)c2ccccc21	-6%	16µM*	-2	-3%	14	-6%
O=C(O)c1ccccc1-c1nc2ccccc2[nH]1	-17%	-10%	1	-14%	39	0%
CCc1ccc(-c2cc(C(=O)N/N=C/c3c[nH]c4ccccc34)[nH]n2)cc1	4%	8%	35*	-1%	106*	5%
CC(=O)c1cccc(-n2c(CCC(=O)O)ccc2-c2cccs2)c1	2%	5.6µM*	26*	8%	52	-18%
CN(C)c1ccc2c(-c3ccccc3)c3ccc(=[N+](C)C)cc-3oc2c1	x	x	12	28%	-2	x
CC(C)Sc1nc2c(cnn2-c2ccc(Cl)cc2)c(=O)[nH]1	0%	-3%	-3	-14%	-13	-8%
CC(C)(C)C(=O)Nc1nnc(CC(=O)NCc2ccccc2)s1	1%	0%	-4	3%	-18	5%
COc1cc(SC)ccc1C(=O)Nc1ccc2c(c1)OCO2	-12%	x	37*	-26%	71*	-3%
NC(=O)N/N=C/c1cc(Br)ccc1OCC(=O)NCc1ccccc1	0%	-7%	-6	-1%	-3	5%
COc1ccc(C(=O)NC(=S)Nc2nnn(C)n2)cc1	4%	-26%	-2	1.8µM*	-4	-13%
Cc1ccccc1OC(C)c1nc(-c2ccccc2)no1 (stereo not drawn)	-3%	3%	38*	4%	48	5%
Cc1ccc(S(=O)(=O)N(C)CC(=O)Nc2ccc3c(c2)OCO3)cc1	1%	-12%	1	1%	25	1%
SMILES	LmPK inh	Sm TGR block	Cycloheximide cs	Giardia FBPA inh	Shiga inhibitor	TbPYK inhibitor
Fc1cccc(NC(=S)Nc2ccc(Br)cc2)c1	-1%	20µM*	19*	-4%	28	4%
COc1ccc(-c2nc(C#N)c(NCc3ccc(C)cc3)o2)cc1OC	1%	0%	14	-4%	51	1%
COc1ccc(-c2nc(NC(=O)c3[nH]c(C)c(C(C)=O)c3C)sc2C)cc1	0%	0%	8	-14%	68*	-3%
CS(=O)(=O)N1N=C(c2ccco2)CC1c1ccc(Br)cc1 (stereo not drawn)	-1%	u	21*	6%	19	2%
Oc1ccc2c3c1O[C@H]1c4[nH]c5ccccc5c4C[C@@]4(O)[C@@H](C2)N(CC2CC2)CC[C@]314	x	45µM*	x	x	x	-1%
C#CCOCCOCCOCCNc1nc(N2CCN(C(=O)CCCCCCCCCCNC(=O)[C@H](CCCCN)n3cc(CCO)nn3)CC2)nc(N2CCN(C(=O)CCCCCCCCCCNC(=O)[C@@H]([C@H](C)O)n3cc(C)nn3)CC2)n1	x	18µM*	x	x	x	1%
COc1ccc(CNCc2ccc3c(c2)n(C)c(=O)n3C)cc1	x	2%	x	x	x	5%
COc1ccc(-c2csc(-n3ncc(-c4ccccn4)c3N)n2)cc1	-2%	0%	12	0%	14	-4%
CCC(C(=O)Nc1cc(OC)ccc1OC)n1c(C)c2cnn(-c3ccccc3)c(=O)c2c1C (stereo not drawn)	x	-15%	x	x	x	2%
O=C(Nc1ccc2nc(-c3ccco3)c(-c3ccco3)nc2c1)N1CCCC1	x	x	30*	x	62*	x
O=C(N/N=C/c1cccc(O)c1)c1csc2ccccc12	-4%	7%	49*	-10%	87*	-7%
O=C1CN(C(=O)c2ccccc2C(F)(F)F)C(c2ccccc2)c2cc(F)ccc2N1 (stereo not drawn)	x	1%	x	x	x	-3%
FC(F)(F)c1ccc(C2[C@H]3CN(Cc4ccc(-c5ccccc5)cc4)[C@H](c4ccccc4)C34CC2(c2cccnc2)C4)cc1 (stereo partly drawn)	1%	-4%	-3	0%	-1	0%
COc1ccc(Cc2cnc(N)s2)cc1	4%	19%	5	0%	24	2%
COc1cccc(NC(=O)CCc2nnc3n(CC(C)C)c(=O)c4ccccc4n23)c1	x	4%	x	x	x	4%
c1nc[n]([Sn]([CH]2CCCCC2)([CH]2CCCCC2)[CH]2CCCCC2)n1	x	x	4	-2%	2	x
CCCN1CCC(=O)N([C@H](CO)c2ccccc2)CC1	-4%	-21%	-1	3%	-4	-2%
CCc1nnc(NC(=O)C2CSC3(C)CCC(=O)N23)s1 (stereo not drawn)	x	-7%	x	x	x	6%
Cc1ccc(C)c(N2CCN(C3(c4ccccc4)C(=O)c4ccccc4C3=O)CC2)c1	x	-2%	x	x	x	-1%
O=c1c2ccccc2nc(/C=C/c2ccc3c(c2)OCO3)n1CCCO	-3%	-1%[57.1 µM]	24*	0%	47	-15%
COC(=O)c1ccc(CSCC(=O)Nc2cc(OC)cc(OC)c2)o1	2%	3%	-6	-1%	4	-5%
Cn1cc(S(=O)(=O)N2CCOCC2)cc1C(=O)NCCc1ccccc1	-1%	89µM*	-3	2%	9	-6%
O=C(Nc1ccc2c(c1)OCO2)c1cc2nc(C3CC3)cc(C(F)(F)F)n2n1	0%	-26%	12*	-12%	11	0%
COc1cccc(NC(=O)N2CCCCCC2)c1	-2%	4%	74*	-4%	46*	0%
COC(=O)c1ccccc1NC(=O)C1(c2cccs2)CCOCC1	x	4%	x	x	x	3%
O=C(CSc1nnc(NC(=O)C2CC(=O)N(c3ccccc3)C2)s1)NCC1CCCO1 (stereo not drawn)	1%	-20%	-2	u	-5	-9%
